# Screens from PubChem BioAssay.
# Vaccinia mCherry = inhibitors of vaccinia virus infection (mCherry reporter signal) | Vaccinia virus mCherry reporter infection, fluorescence | Potency, µM (top dose mostly 36.5 µM), inactives show at the top dose activity change, negative = inhibition, usual class: inhibitors | 310,000 compounds, 0.63% hits; calls by dose curve; tested in A549 cells; also: potency is read from the fitted curve at half-maximal effect; nearly all actives have a fitted effect of over 35% in size
# HCV inhibitor = inhibitors of hepatitis C virus infection; Huh7.5.1 HCVcc-Cre infection, luciferase reporter, 44 h; 340,000 compounds, 3.4% hits; AID 651820; Potency, µM (titrated, usually from 41.8 µM), for inactives: at the top dose activity change, negative = inhibition, usual class: inhibitors; active = well fitted inhibition curve with a large enough effect; inconclusive = small, poorly fitted or top-dose-only effect, or another doubt; inactive = no such curve, though single readings can be large or run the other way; also: potency is read from the fitted curve at half-maximal effect
#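 Infectious HCVcc-Cre (~0.5 moi) was added to cells just after compound, with cells seeded 4 h earlier at 1,000 per well. Luciferase activity after 44 h culture reported infection; substrate was incubated 15 min at room temperature before reading.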
# HCMV inh = human cytomegalovirus inhibition. 410,000 compounds, 4.5% hits. HFF cells, HCMV-luciferase reporter, 72 h; active compounds read low. activity change, negative = inhibition, % at 57.5 µM; in the data active = activity change below about -60%; inconclusive = no clear call, values can overlap the other calls; inactive = above about -39%
#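 Human foreskin fibroblasts infected with luciferase-reporter HCMV at MOI 1 PFU/cell, compounds at two doses. Luciferase measured 72 h post infection; normalized to buffer-only basal and Salinomycin (10uM) controls.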
# FMDV antiviral = antivirals against foot and mouth disease virus; 410,000 compounds, 1.2% hits; FMDV antiviral cell-based qHTS; Potency, µM (titrated, usually from 57.9 µM), for inactives: top-dose activity change, negative = inhibition, most hits filed as inhibitors; AID 1159524; calls by dose curve; tested in HEK293T cells; also: read-out not given here; potency is read from the fitted curve at half-maximal effect; nearly all actives have a fitted effect of over 45% in size
# VACV Venus inh = inhibitors of vaccinia virus (Venus reporter). Vaccinia virus Venus reporter expression, fluorescence. Potency, µM (series often up to 36.5 µM), for the others: top-dose activity change, negative = inhibition, usual class: inhibitors. 330,000 compounds, 0.46% hits. AID 720580; calls by dose curve; tested in A549 cells; also: potency is read from the fitted curve at half-maximal effect; nearly all actives have a fitted effect of over 30% in size
# * hit, by the source's call; i = inactive; ? = inconclusive; . = no result given; [ ] = dose if it differs, or a comment. The list is not random: actives were taken first. Their share in the collection is about 7.3%. % is scaled to controls: 0 for no effect and ±100 for the full control effect.
SMILES,Vaccinia mCherry,HCV inhibitor,HCMV inh,FMDV antiviral,VACV Venus inh
COc1ccc(C2=Nn3c(nnc3-c3ccccc3F)SC2)cc1OCC1CC1,.,.,-98*,?,.
Cc1cc(C)cc(-n2cc(C(=O)O)c(=O)cc2C)c1,-1%,11%,-80*,-15%,-1%
Cc1[nH]c2ccccc2c1/C=N/NC(=O)c1cc(-c2ccccc2)n[nH]1,-16%[7.34 µM],?,?,-14%,-8%[7.34 µM]
COc1ccc(Oc2ncc3ncc(=O)n(C[C@H]4CCCO4)c3n2)cc1,.,.,.,-6%,.
CCCC12CN3CC(CCC)(CN(C1)C3c1c[nH]c3ccccc13)C2=O (stereo not drawn),-9%,.,36,?,-16%
COc1cccc(C2(CC(=O)N3CCCCC3CO)CC(=O)N(C)C2=O)c1 (stereo not drawn),-7%,.,.,-11%,7%
Cc1ccccc1OCC(=O)Nc1nnc(-c2ccncc2)s1,-9%,11%,-93*,-24%,-18%
CCN1c2ccccc2-c2nc(SCC(=O)Nc3cc(F)ccc3F)ncc2S1(=O)=O,-30%,.,?,?,-22%
CC(C)Cc1nc(N2CCC(C(N)=O)CC2)c2nnn(Cc3ccccc3)c2n1,.,-16%,-11,30%,.
C=CCCC[C@@H]1OC(=O)CNC(=O)C([C@@H](C)CC)NC(=O)[C@@H]2CCCN2C(=O)C([C@@H](C)CC)OC(=O)[C@H](Cc2ccccc2)N(C)C(=O)[C@H](C(C)C)NC(=O)C1(C)C (stereo partly drawn),?,.,-73*,-19%,?
CC(=O)Nc1ccc(S(=O)(=O)N2CCN(CCCOc3ccccc3Cl)CC2)cc1,.,7%,-67*,12%,.
COc1ccc(Cl)cc1NC(=O)c1cccc(-n2cnnn2)c1,-17%,10µM*,-63*,-22%,-19%
N#Cc1cc(S(=O)(=O)c2ccc(F)cc2)c(N)[nH]c1=O,.,11%,-70*,-20%,.
O=C(CCl)NCCCCCCCCCNC(=O)CCl,14µM*,?,-100*,-22%,5.6µM*
CCOC(=O)N1CCN(C(=O)COc2cccc3c2CCN(Cc2ccc(F)cc2)C3=O)CC1,?,?,-67*,14µM*,-24%
CCC(C(=O)NCCC(C)C)n1ccc2cc(S(=O)(=O)N3CCCCC3)ccc21 (stereo not drawn),i[7.34 µM],10µM*,.,-10%,0%[7.34 µM]
CCC(=O)Nc1nc(-c2ccc3c(c2)CC(C)N3S(C)(=O)=O)cs1 (stereo not drawn),i,?,-22,-17%,-21%
NNC(=S)NC1CCS(=O)(=O)C1 (stereo not drawn),i,27%,20,-14%,-15%
COc1ccc(C(CNC(=O)c2cc3ccccc3o2)N2CCCCC2)cc1 (stereo not drawn),i,16µM*,11,-17%,-5%
Cc1ccc2c(c1)c1c(c(=O)n(-c3ccccc3C)c(=O)n1Cc1ccccc1F)n2C,-8%,.,-28,-25%,-7%
Cc1ccc(CCNC(=O)c2ccc(NC(=O)N3CCSc4ccccc43)cc2)cc1,0%,.,-2,-22%,-4%
CCC(=O)NC(c1ccc(OC)cc1)c1c(O)ccc2ccccc12 (stereo not drawn),-14%,-13%,4,2%,-23%
CCOc1ccc(N(CC)C(=O)COc2cc(=O)n(C)c3ccccc23)cc1,.,11%,-103*,-9%,.
COc1ccc(NC(=O)N2CCC(CN3CCCC3)CC2)c(OC)c1,-9%,.,47,-11%,-3%
Oc1ccc(N=Nc2ccc3c(c2)OCCO3)c2ncccc12,.,?,-103*,4µM*,.
SMILES,Vaccinia mCherry,HCV inhibitor,HCMV inh,FMDV antiviral,VACV Venus inh
Oc1ccccc1C=NNC(=S)NC1CC2C=CC1C2 (stereo not drawn),?,.,-71*,58%,?
O=C(CN1CCCCC1)Nc1nc(-c2ccccc2)cs1,i,?,.,6%,-6%
O=C1CC(c2ccc3c(c2)OCO3)Sc2nc3ccccc3n21 (stereo not drawn),i,9%,?,18µM*,-1%
O=C(NCCc1ccncc1)c1ccc2nc(Cc3cccc(Cl)c3)oc2c1,-6%,-7%,-70*,-27%,-17%
Cc1nc(Cl)c(C(=O)NCc2ccccc2)c(C)c1[N+](=O)[O-],-1%,12%,?,-6%,-15%
c1ccc2c(-c3ccc(OCCN4CCCCC4)cc3)c(-c3ccsc3)sc2c1,?,?,-23,?,-29%
CCN1CCN(C(=O)c2cc(COc3ccc(F)cc3F)on2)[C@@H](C)C1=O,-12%,11µM*,?,-21%,-12%
